Among the data in PubChem BioAssay AID1529 (NMMLSC, 2009) are binding response (% of control) values, retold here.

Screen size: about 290,000 compounds; about 4,200 (1.4%) were called active. The full list was thinned out, with actives kept by preference. A number with no mark means an inactive call.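 The calls were made as follows: active = binding response more than 3 SD above or below the average of its plate-row segment, actives on both sides; inconclusive = wells at one plate position flagged as instrument error; inactive = the rest.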

The target of the assay is Mitogen-activated protein kinase kinase kinase 3 (Homo sapiens) (UniProt Q99759). Briefly: modulators of MEKK3-MEK5 PB1 binding, primary screen, biochemical, wildtype MEKK3, multiplex bead flow cytometry, Alexa488-MEK5 (AID 1529).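 Also: Alexa488 bead fluorescence after subtracting the streptavidin-only scavenger bead signal.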 Particulars: bead-based flow cytometry, Alexa488-MEK5 binding to MEKK3; at 10 µM; actives lie on both sides; 0 = blocked by unlabeled MEK5, 100 = vehicle.
Sequence of Mitogen-activated protein kinase kinase kinase 3 (Homo sapiens) (Q99759 whole entry, looked up): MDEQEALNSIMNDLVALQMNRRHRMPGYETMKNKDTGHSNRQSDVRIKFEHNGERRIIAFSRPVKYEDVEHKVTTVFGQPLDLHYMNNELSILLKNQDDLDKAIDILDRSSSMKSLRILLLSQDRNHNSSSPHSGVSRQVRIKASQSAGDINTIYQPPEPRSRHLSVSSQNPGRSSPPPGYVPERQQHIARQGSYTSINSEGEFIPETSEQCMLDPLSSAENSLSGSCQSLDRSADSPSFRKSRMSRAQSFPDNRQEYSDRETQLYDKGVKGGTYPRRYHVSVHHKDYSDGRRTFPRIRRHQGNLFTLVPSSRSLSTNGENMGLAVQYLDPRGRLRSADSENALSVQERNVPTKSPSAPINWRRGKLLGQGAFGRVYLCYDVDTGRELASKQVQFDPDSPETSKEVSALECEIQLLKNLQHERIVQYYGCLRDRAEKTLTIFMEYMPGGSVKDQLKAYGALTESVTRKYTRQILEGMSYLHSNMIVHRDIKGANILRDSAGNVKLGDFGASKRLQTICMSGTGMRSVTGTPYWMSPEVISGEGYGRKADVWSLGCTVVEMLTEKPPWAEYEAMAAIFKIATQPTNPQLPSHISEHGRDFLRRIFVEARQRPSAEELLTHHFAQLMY
As to `COc1ccc(-c2[nH]ncc2CN(C)Cc2c(C)n[nH]c2C)c(OC)c1`, the binding response (% of control) is 0% [inhibitor] (active). As to `Brc1ccccc1C1N=C(c2ccccc2)NO1` (stereo unspecified), the binding response (% of control) is 103%. The value for `CC1CCC2(CC1)NC(=O)N(CC(=O)c1ccc3c(c1)OCO3)C2=O` (stereo unspecified) was 99%; that for `C[N+](C)(C)CCNC(=O)c1c(O)c2c([nH]c1=O)CCCC2` was 78% [inhibitor] (active); that for `COc1ccc(C(=O)NNC(=S)NC(=O)c2ccccc2)cc1` was 101%. Consider `COC(=O)c1c(NC(=O)CCCC(=O)O)sc2c1CCCCC2`, for which the binding response (% of control) was 99%. In the case of `CC(=O)Nc1ccc(-c2csc(NC(=O)Nc3ccccc3)n2)cc1`, the binding response (% of control) was 101%. Consider `O=C(CCS(=O)(=O)c1ccc(Br)cc1)NCCc1ccc(Cl)cc1`, for which the binding response (% of control) was 105%.

As to `COC(=O)Cn1cnc2scc(-c3ccc(C)c(C)c3)c2c1=O`, the binding response (% of control) is 105%. As for `CC1(C)Cc2cccc(OCC(=O)NCc3ccccc3)c2O1`, the binding response (% of control) is 100%. The value for `COc1ccc(C#Cc2c(-c3ccc(OC)cc3)oc3ccc(-c4ccc5c(c4)OCO5)cc23)cc1` was 95%; that for `CN1CCC(CN)(N2CCN(c3ccccc3)CC2)CC1` was 106%. The value for `COc1ccccc1N=C(C)C1=C(O)COC1=O` was 81% [inhibitor] (active); that for `CCOC(=O)C1CCN(c2ccc(C(=O)O)cc2[N+](=O)[O-])CC1` was 103%; that for `Cc1cs/c(=N\N=C\c2ccc(O)cc2)n1Cc1ccco1` was 100%. As for `CC1(OC(=O)C2CCCC2)C(=O)C=C2C=C(c3ccc(C#N)cc3)OC=C2C1=O` (stereo unspecified), the binding response (% of control) is 94%. Under `Cc1cccc(NC(=O)Nc2ccc(OCc3ccccc3)cc2)n1` stands 99%. For `CCOc1cc(C(=O)OCC(=O)Nc2cccc(C)c2)ccc1OCC(=O)N1CCOCC1`, the binding response (% of control) is 137% (active). Under `CCCn1nnnc1NCc1ccc(OC)cc1` stands 111%; under `Cc1ccc(S(=O)(=O)NCC(C)NS(C)(=O)=O)cc1` (stereo unspecified), 97%. The value for `O=S(=O)(c1ccccc1)N(Cc1cccc(F)c1)c1ccccc1` was 99%; that for `CCCC(=O)N1c2ccccc2NC2=C(C(=O)CCC2)C1c1ccc(F)cc1` (stereo unspecified) was 100%. As to `Cc1onc(-c2ccccc2)c1C(=O)NNC(=S)NC(=O)c1ccc(F)cc1`, the binding response (% of control) was 98%. The value for `Cc1ccccc1CCN(CC(=O)NC1CCCCC1)C(=O)c1csnn1` was 142% (active); that for `Clc1cccc(Cl)c1OCCOCCNCc1ccccc1` was 102%. The value for `CC(=O)Nc1ccc(NC(=O)COc2ccc(-c3ccccc3)cc2)cc1` was 99%.
